{"source": "paper PMC4336329", "about": "(PLoS ONE, 2015)", "note": "About 14,000 (4.5%) of roughly 310,000 compounds showed an effect of 50% or more. Effects have a minus sign here. This is one part of a sample in which strong results are shown more often than they occur.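 Also: peak tail current of the secondary pulse compared with the same well before compound.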"}
{"target": "human ether-à-go-go-related gene (hERG) potassium channel (human, UniProt Q12809)", "sequence (Q12809 whole entry, looked up)": "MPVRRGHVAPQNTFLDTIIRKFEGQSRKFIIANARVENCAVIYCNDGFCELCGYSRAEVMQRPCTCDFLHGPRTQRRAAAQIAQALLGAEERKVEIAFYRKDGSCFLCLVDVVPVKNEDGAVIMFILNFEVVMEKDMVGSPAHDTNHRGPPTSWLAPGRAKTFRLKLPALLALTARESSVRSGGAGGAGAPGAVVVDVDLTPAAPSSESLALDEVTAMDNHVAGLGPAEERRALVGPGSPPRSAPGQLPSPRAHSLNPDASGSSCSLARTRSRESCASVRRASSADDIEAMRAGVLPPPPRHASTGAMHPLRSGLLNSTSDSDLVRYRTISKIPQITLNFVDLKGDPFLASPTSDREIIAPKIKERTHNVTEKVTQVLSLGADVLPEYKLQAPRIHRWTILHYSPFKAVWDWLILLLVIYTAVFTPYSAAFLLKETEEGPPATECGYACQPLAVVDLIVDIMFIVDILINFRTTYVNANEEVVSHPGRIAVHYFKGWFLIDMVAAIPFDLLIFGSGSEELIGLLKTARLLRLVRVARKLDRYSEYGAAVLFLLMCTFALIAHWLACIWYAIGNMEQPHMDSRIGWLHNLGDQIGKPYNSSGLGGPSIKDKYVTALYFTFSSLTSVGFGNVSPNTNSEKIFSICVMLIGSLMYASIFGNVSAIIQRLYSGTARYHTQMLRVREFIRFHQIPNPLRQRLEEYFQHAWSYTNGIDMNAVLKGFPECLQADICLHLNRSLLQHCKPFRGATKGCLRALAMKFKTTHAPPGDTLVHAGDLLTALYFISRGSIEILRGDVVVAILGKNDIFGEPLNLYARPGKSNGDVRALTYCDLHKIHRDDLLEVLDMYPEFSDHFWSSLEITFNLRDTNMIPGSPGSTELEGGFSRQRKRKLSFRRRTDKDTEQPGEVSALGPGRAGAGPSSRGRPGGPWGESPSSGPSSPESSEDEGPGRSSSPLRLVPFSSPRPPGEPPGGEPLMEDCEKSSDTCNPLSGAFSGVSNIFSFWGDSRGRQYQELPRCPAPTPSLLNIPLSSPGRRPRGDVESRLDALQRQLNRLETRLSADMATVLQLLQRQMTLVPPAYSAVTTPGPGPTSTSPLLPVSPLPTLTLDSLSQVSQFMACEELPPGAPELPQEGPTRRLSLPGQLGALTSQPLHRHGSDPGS", "assay": "primary screen, population patch clamp on CHO cells stably expressing hERG; higher = less effect of the substance", "units": {"hERG current change (%, negative = inhibition) at 10uM": "%"}}
{"smiles": "CC1CCCC/C1=N\\NC(=S)Nc1cccnc1", "note": "(centres unmarked)", "hERG current change (%, negative = inhibition) at 10uM": 15.8}
{"smiles": "COc1ccc(C)cc1Nc1n[n+](-c2ccccc2)c(-c2c(OC)ccc3ccccc23)s1.[Cl-]", "hERG current change (%, negative = inhibition) at 10uM": -53.8}
{"smiles": "O=C(NC(Cc1c[nH]c2ccccc12)C(=O)O)/C(=C\\c1ccc2c(c1)OCO2)NC(=O)c1ccccc1", "note": "(centres unmarked)", "hERG current change (%, negative = inhibition) at 10uM": -7.13}
{"smiles": "Cc1cc(C)cc(NC(=O)COc2coc(CN3CCc4ccccc43)cc2=O)c1", "hERG current change (%, negative = inhibition) at 10uM": 2.85}
{"smiles": "O=C(Nc1cccnc1Cl)c1cc2c(s1)-c1ccccc1OC2", "hERG current change (%, negative = inhibition) at 10uM": -3.48}
{"smiles": "Cl.Nc1c2c(nc3ccccc13)CCCC2.O", "hERG current change (%, negative = inhibition) at 10uM": -42.3}
{"smiles": "CCc1ccccc1NC(=O)CN1CCC(NC(=O)COC)CC1.Cl", "hERG current change (%, negative = inhibition) at 10uM": 13.4}
{"smiles": "CC1=NS(=O)(=O)c2cc(Cl)ccc2N1", "hERG current change (%, negative = inhibition) at 10uM": -2.63}
{"smiles": "CCN1C(=O)C(=Cc2ccc(C)s2)C(=O)N(CC)C1=S", "hERG current change (%, negative = inhibition) at 10uM": 5.09}
{"smiles": "CCOC(=O)C1(Cc2ccccc2)CCCN(C(=O)c2cnn(CC)c2)C1", "note": "(centres unmarked)", "hERG current change (%, negative = inhibition) at 10uM": 10.1}
{"smiles": "CCOC(=O)C1CCCN(Cc2c(C(=O)N3CCOCC3)nc3ccccn23)C1", "note": "(centres unmarked)", "hERG current change (%, negative = inhibition) at 10uM": 8.12}
{"smiles": "CC1=C(C(=O)OC(C)C)C2(O)C(=O)c3ccccc3C2(O)N1", "note": "(centres unmarked)", "hERG current change (%, negative = inhibition) at 10uM": 12}
{"smiles": "CCn1cc(C(=O)Nc2ncccc2O)c(=O)c2cc(F)c(N3CCN(C(=O)c4ccco4)CC3)cc21", "hERG current change (%, negative = inhibition) at 10uM": 1.98}
{"smiles": "O=C(c1cccc(-n2cccc2)c1)N1CCN(S(=O)(=O)c2ccccc2)CC1", "hERG current change (%, negative = inhibition) at 10uM": -32}
{"smiles": "OC(COC(c1ccccc1)c1ccccc1)CN1CCN(c2cccc(Cl)c2)CC1", "note": "(centres unmarked)", "hERG current change (%, negative = inhibition) at 10uM": 6.16}
{"smiles": "CC(C)CN1CCC(=O)N([C@H](CSc2ccccc2)Cc2ccccc2)CC1", "hERG current change (%, negative = inhibition) at 10uM": -67.9}
{"smiles": "O=C(OCC(=O)N1CCN(c2ccccc2)CC1)c1cccc([N+](=O)[O-])c1", "hERG current change (%, negative = inhibition) at 10uM": -28.2}
{"smiles": "COc1ccc(CN(C)C(=O)C23CC4CC(CC(C4)C2)C3)c(OC)c1", "hERG current change (%, negative = inhibition) at 10uM": -25}
{"smiles": "Cc1ccc(NC(=O)C2CCCN(S(=O)(=O)c3ccc4[nH]c(=O)ccc4c3)C2)c(C)c1", "note": "(centres unmarked)", "hERG current change (%, negative = inhibition) at 10uM": 3.65}
{"smiles": "O=C(C[n+]1cn(C(F)F)c2ccccc21)c1ccc(Br)cc1.[Br-]", "hERG current change (%, negative = inhibition) at 10uM": -9.95}
{"smiles": "O=S1(=O)N=C(N(CCO)/N=C/c2ccc(Br)cc2)c2ccccc21", "hERG current change (%, negative = inhibition) at 10uM": 15}
{"smiles": "C/C(=N\\NC(=O)c1cccc(N/N=C(\\C)c2ccc([N+](=O)[O-])cc2)c1)c1ccc([N+](=O)[O-])cc1", "hERG current change (%, negative = inhibition) at 10uM": 1.39}
{"smiles": "O=C(NCC1CC1)c1onc(CSc2nc3ccccc3[nH]2)c1C(=O)NCC1CC1", "hERG current change (%, negative = inhibition) at 10uM": -69.8}
{"smiles": "CCN(CC)C(=O)C1CCN(Cc2ccc(OCc3ccccc3)c(OC)c2)CC1.O=C(O)C(=O)O", "hERG current change (%, negative = inhibition) at 10uM": -32}
{"smiles": "CCCNC(=O)c1onc(CSc2ccc(F)cc2)c1C(=O)NCC1CC1", "hERG current change (%, negative = inhibition) at 10uM": -62.7}
{"smiles": "CCOC(=O)c1ccc(N=c2sc(C(=O)OC)cc(=O)n2CCCN2CCOCC2)cc1.Cl", "hERG current change (%, negative = inhibition) at 10uM": -16.9}
{"smiles": "Cc1cc(Cl)ccc1N(CC(=O)NCc1ccccc1)S(C)(=O)=O", "hERG current change (%, negative = inhibition) at 10uM": -1.12}
{"smiles": "O=C(c1noc2c1CCCC2)N1CCc2c([nH]c3ccccc23)C1c1ccccn1", "note": "(centres unmarked)", "hERG current change (%, negative = inhibition) at 10uM": -7.65}
{"smiles": "c1ccc(-c2cnc(-c3ccccc3)nc2)cc1", "hERG current change (%, negative = inhibition) at 10uM": 13.4}
{"smiles": "O=C(CCCSc1nc2ccccc2[nH]1)N1CCN(c2ccccc2)CC1", "hERG current change (%, negative = inhibition) at 10uM": -60.2}
{"smiles": "Cc1ccc(OCCOCCNC(C)C)c(Br)c1.O=C(O)C(=O)O", "hERG current change (%, negative = inhibition) at 10uM": -18.3}
{"smiles": "CC(Oc1ccc2ccc(=O)oc2c1)C(=O)NC1CCN(Cc2ccccc2)CC1", "note": "(centres unmarked)", "hERG current change (%, negative = inhibition) at 10uM": -75}
{"smiles": "Cc1cc(OCCN2CCC(Cc3ccccc3)CC2)ccc1[N+](=O)[O-].O=C(O)C(=O)O", "hERG current change (%, negative = inhibition) at 10uM": -79.1}
{"smiles": "CCc1ccc(CNCCc2ccc(F)cc2)cc1", "hERG current change (%, negative = inhibition) at 10uM": -72.8}
{"smiles": "CCOC(=O)C1CCN(CC(O)COc2ccc(C(C)=O)cc2)CC1.Cl", "note": "(centres unmarked)", "hERG current change (%, negative = inhibition) at 10uM": -47.7}
{"smiles": "O=c1ccc(-c2nc3ccccc3n2Cc2ccccc2Cl)c[nH]1", "hERG current change (%, negative = inhibition) at 10uM": -11.9}
{"smiles": "CCOc1ncccc1C(=O)OCc1ccc(Cl)cc1", "hERG current change (%, negative = inhibition) at 10uM": -20}
{"smiles": "Cc1cc(C)c(C)c(OCCOCCN2CCN(C)CC2)c1", "hERG current change (%, negative = inhibition) at 10uM": -1.93}
{"smiles": "O=c1ccc(-c2ccc(S(=O)(=O)NCC3CCN(Cc4cccc(F)c4)CC3)s2)n[nH]1", "hERG current change (%, negative = inhibition) at 10uM": -8.55}
{"smiles": "COCCN(Cc1cc2ccc(C)c(C)c2nc1Cl)C(=O)N1CCOCC1", "hERG current change (%, negative = inhibition) at 10uM": -11}
{"smiles": "COc1ccc(OC(C)C(=O)NCC2CCCO2)cc1", "note": "(centres unmarked)", "hERG current change (%, negative = inhibition) at 10uM": 18.5}
{"smiles": "CCOc1ccc(/C=N/NC(=O)c2[nH]c3ccc(C)cc3c2C)cc1", "hERG current change (%, negative = inhibition) at 10uM": 12.4}
{"smiles": "O=C(NCc1nc2ccccc2[nH]1)c1cccc(S(=O)(=O)N2CCCCC2)c1", "hERG current change (%, negative = inhibition) at 10uM": 13.9}
{"smiles": "O=C(c1ccccc1[N+](=O)[O-])N1CCC2(CC1)OCCO2", "hERG current change (%, negative = inhibition) at 10uM": 3.53}
